# From PubChem BioAssay AID651844 (Broad Institute, 2012)
# Measured potencies and affinities stand elsewhere. Records with an inconclusive call do not appear. Activity calls are given as the source filed them.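 Rule for the calls: active = every test run shows a luminescence drop with half-maximal concentration at most twice the top tested dose; inconclusive = test runs disagree, weak flat response, or unreliable curve fit; inactive = the rest.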
# Experiment: mouse fibroblast viability loss – cell-based, dry powder samples, cytotoxicity control, dose response (AID 651844)
# Conditions: NIH/3T3 viability, CellTiter-Glo ATP luminescence, 90 h; series mostly up to 16 µM
row,SMILES,outcome
1,CC(C)N1C[C@H](C)[C@@H](CN(C)Cc2cccc(Cl)c2)Oc2c(NC(=O)c3ccncc3)cccc2C1=O,inactive
2,CC(C)N1C[C@H](C)[C@@H](CN(C)C(=O)OC(C)(C)C)Oc2c(C(=O)Nc3ccncc3)cccc2C1=O,inactive
3,CC(C)N1C[C@H](C)[C@@H](CN(C)C(=O)OC(C)(C)C)Oc2c(C#N)cccc2C1=O,inactive
4,C[C@@H]1CN([C@@H](C)CO)C(=O)c2cccc(NC(=O)c3ccncc3)c2O[C@H]1CN(C)Cc1ccncc1,inactive
5,C[C@H]1CN([C@@H](C)CO)C(=O)c2cccc(NC(=O)c3ccncc3)c2O[C@@H]1CN(C)Cc1ccc(C(=O)Nc2ccccc2N)cc1,inactive
6,COc1ccc(CN(C)C[C@H]2Oc3c(NC(=O)c4ccncc4)cccc3C(=O)N([C@@H](C)CO)C[C@@H]2C)cc1,inactive
7,CC(C)N1C[C@H](C)[C@@H](CN(C)CC2CCOCC2)Oc2c(NC(=O)c3ccncc3)cccc2C1=O,inactive
8,C[C@@H]1CN([C@H](C)CO)C(=O)c2cccc(NC(=O)c3ccncc3)c2O[C@H]1CN(C)Cc1ccc2c(c1)OCO2,inactive
9,C[C@@H]1CN([C@@H](C)CO)C(=O)c2cccc(NC(=O)c3ccncc3)c2O[C@H]1CN(C)Cc1cccc(Cl)c1,inactive
10,CC(C)N(C)C(=O)c1cccc(NC(=O)c2ccncc2)c1OCCCN(C)Cc1ccc(Cl)cc1,inactive
11,CC(C)N1C[C@H](C)[C@@H](CN(C)Cc2ccc(Oc3ccccc3)cc2)Oc2c(NC(=O)c3cccnc3)cccc2C1=O,inactive
12,CC(C)N1C[C@H](C)[C@@H](CN(C)C(=O)OC(C)(C)C)Oc2c(C(=O)O)cccc2C1=O,inactive
13,CC(C)N1C[C@H](C)[C@@H](CN(C)C(=O)OC(C)(C)C)Oc2c(NC(=O)c3ccccn3)cccc2C1=O,inactive
14,C[C@@H]1CN([C@@H](C)CO)C(=O)c2cccc(NC(=O)c3ccncc3)c2O[C@H]1CN(C)Cc1ccc(C(=O)O)cc1,inactive
15,CC(C)N1C[C@H](C)[C@@H](CN(C)Cc2ccc(Cl)cc2)Oc2c(NC(=O)c3ccncc3)cccc2C1=O,inactive
16,C[C@H]1CN([C@@H](C)CO)C(=O)c2cccc(NC(=O)c3ccncc3)c2O[C@@H]1CN(C)Cc1ccccc1,inactive
17,CC(C)N1C[C@@H](C)[C@H](CN(C)Cc2ccc(Oc3ccccc3)cc2)Oc2c(cccc2N(C)C(=O)c2ccncc2)C1=O,inactive
18,CC(C)N1C[C@H](C)[C@@H](CN(C)Cc2ccc(Oc3ccccc3)cc2)Oc2c(NC(=O)c3ccccn3)cccc2C1=O,inactive
19,CC(C)N1C[C@H](C)[C@@H](CN(C)Cc2ccc(Oc3ccccc3)cc2)Oc2c(NC(=O)c3ccccc3)cccc2C1=O,inactive
20,C[C@@H]1CN([C@@H](C)CO)C(=O)c2cccc(NC(=O)c3ccncc3)c2O[C@@H]1CN(C)Cc1ccc(Oc2ccccc2)cc1,inactive
21,CC(C)N1C[C@H](C)[C@@H](CN(C)C(=O)OC(C)(C)C)Oc2c(NC(=O)c3ccccc3)cccc2C1=O,inactive
